Only some compounds are listed: those with a hit (about 0.35% of all), similar ones and a draw of the others.
Rtt109 HAT inh: inhibitors of C. albicans Rtt109/Vps75 HAT, primary screen, biochemical, ThioGlo CoA-SH fluorescence, plate reader. Histone acetyltransferase RTT109 (Candida albicans (strain SC5314 / ATCC MYA-2876)), …. purified Rtt109/Vps75, 4 h. inhibition, % at 34.9 µM. 330,000 tested, 0.16% active;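 active = inhibition of at least 50% in every replicate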
PDI turbidity: inhibitors of human PDI, primary screen, biochemical, turbidity, single point, plate reader. 350,000 tested, 0.052% active. AID 588391, 2011. inhibition, % at 10 µM. Protein disulfide-isomerase (Homo sapiens), P07237. PDI insulin aggregation turbidity, A650, 90 min;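 active = mean inhibition across replicates of 30% or more, whatever share of single replicates reach that level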
Target sequence (P07237 whole entry, looked up): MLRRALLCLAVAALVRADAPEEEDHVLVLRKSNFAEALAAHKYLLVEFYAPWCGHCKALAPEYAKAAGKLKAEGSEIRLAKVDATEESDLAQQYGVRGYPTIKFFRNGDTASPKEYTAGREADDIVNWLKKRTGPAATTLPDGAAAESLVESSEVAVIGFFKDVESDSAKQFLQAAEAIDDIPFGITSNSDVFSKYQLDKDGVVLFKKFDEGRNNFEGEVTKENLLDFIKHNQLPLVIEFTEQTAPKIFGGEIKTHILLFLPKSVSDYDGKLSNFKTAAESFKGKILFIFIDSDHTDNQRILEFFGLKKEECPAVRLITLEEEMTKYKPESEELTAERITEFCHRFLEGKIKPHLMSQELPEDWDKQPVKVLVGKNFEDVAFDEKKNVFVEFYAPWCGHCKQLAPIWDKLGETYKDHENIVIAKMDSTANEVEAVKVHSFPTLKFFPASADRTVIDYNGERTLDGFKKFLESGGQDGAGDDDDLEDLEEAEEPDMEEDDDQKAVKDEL
ERAP1 HTS inh: human ERAP1 aminopeptidase inhibitors, primary screen, biochemical, single point, plate reader; Endoplasmic reticulum aminopeptidase 1 (Homo sapiens), Q9NZ08; inhibition, % at 10.7 µM; AID 652197, 2013; 340,000 tested, 0.15% active; recombinant ERAP1, Leu-AMC fluorescence, 60 min;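 active = mean replicate inhibition of at least 30%, or all replicates individually reaching that 30% level; inactive = mean below 30% and not every replicate reaching it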
ERp5 block: inhibitors of ERp5-driven insulin aggregation, primary screen, biochemical, turbidity, absorbance 650 nm, single point | 90 min | 350,000 tested, 0.05% active | inhibition, % at 9.99 µM | Protein disulfide-isomerase A6 (Homo sapiens), Q15084 | AID 651711, 2012;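 active = mean replicate inhibition above about 25%, with every replicate also reaching it, limit read from the data, passing the limit was not always enough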
PvdQ acylase: P. aeruginosa PvdQ acylase inhibitors, primary screen, biochemical, fluorescence, plate reader and imaging, single point; 340,000 tested, 0.063% active; purified PvdQ acylase; PvdQ acylase [Pseudomonas aeruginosa LESB58]; inhibition, % at 10 µM; in the data active = inhibition above about 30%, passing the limit was not always enough
Numbers stand for hits; 0 = inactive; - = no result given; ! = not confirmed by another sample.

SMILES	Rtt109 HAT inh	PDI turbidity	ERAP1 HTS inh	ERp5 block	PvdQ acylase
COc1ccc(C[C@@H]2CN3C(=NC[C@@H]3Cc3ccc(O)cc3)N2C[C@H](C)NC(=O)CCC2CCCCC2)cc1	0	40	-	-	0
CC(C)NC(=O)N(C)C[C@H]1Oc2ccc(NC(=O)Nc3ccc4c(c3)OCO4)cc2CC(=O)N([C@H](C)CO)C[C@@H]1C	-	-	0	0	-
C[C@@H]1CCCCO[C@@H](CN(C)C(=O)CCC(F)(F)F)[C@@H](C)CN([C@@H](C)CO)C(=O)c2cc(NS(=O)(=O)c3ccc(Cl)cc3)ccc2O1	-	-	0	70.2	-
O=C(O)[C@@H]1CCCN1C(=O)c1ccccc1N1C(=O)[C@@H]2Cc3c([nH]c4ccccc34)C(c3cccc(Cl)c3)N2C1=O (some centres undefined)	0	-	33	0	0
O=C(NNC(=O)c1ccc2ccccc2c1)Nc1ccc(F)cc1	0	0	0	26.0	0
CCC1=[N+](C)c2cccc3cccc(c23)N1C	0	0	36.3	0	0
C[C@H](CO)N1C[C@H](C)[C@H](CN(C)Cc2ccc(C(F)(F)F)cc2)Oc2ccc(NC(=O)Nc3cccc4ccccc34)cc2CC1=O	-	-	0	64	-
CC(C)(C)c1cc(N)n2nc(C(C)(C)C)cc2n1	52.7	0	0	0	0
O=c1cc(CSc2nnnn2-c2ccc(O)cc2)nc2sccn12	0	38.9	0	0	0
CO[C@H]1CN(C)C(=O)c2ccc(NS(C)(=O)=O)cc2OC[C@H](C)N(CC2CCCCC2)C[C@H]1C	-	-	0	0	-
Oc1ccccc1C=NC(c1ccccc1)C(O)c1ccccc1 (centres undefined)	0	0	-	-	0
Fc1ccc(-c2csc(-c3ccccn3)n2)cc1F	0	0	0	0	33
N#CN(Cc1ccccc1)Cc1ccccc1	0	0	0	0	92
CCC(C)N1C(=O)S/C(=C/c2ccc3c(c2)n(C)c(=O)n3C)C1=O (centres undefined)	0	0	0	0	0
CC(C)(C)c1ccc(C(=O)CC(Sc2ccc(Cl)cc2)C(=O)O)cc1 (centres undefined)	126.0	0	0	0	0
COC(=O)[C@H]1[C@H](CO)[C@H]2Cn3c(ccc(-c4ccncc4)c3=O)[C@H]2N1Cc1ccccc1F	-	-	30	0	-
Cn1ccsc1=NC(=O)c1cccc(OC(F)F)c1	0	0	0	0	0
COC(=O)c1ccc(COc2ccccc2/C=C(\C#N)C(=O)Nc2c(C)cc(C)cc2C)cc1	0	0	0	0	0
Cn1c(Cc2ccccc2)nnc1SCc1cc(=O)n2ccsc2n1	0	0	0	0	0
C[C@H]1CN([C@@H](C)CO)C(=O)c2cccc(NC(=O)c3ccncc3)c2O[C@@H]1CN(C)CC1CC1	-	-	0	0	-
CN(C)CCCN(C(=O)CCc1ccccc1)c1nc2c(F)cccc2s1	0	0	-	-	0
CO[C@H](CN(C)S(=O)(=O)c1ccccc1)[C@H](C)CN(Cc1ccccc1Cl)[C@@H](C)CO	-	-	0	0	-
C[C@@H]1CN([C@H](C)CO)C(=O)c2cc(NS(=O)(=O)c3ccc(Cl)cc3)ccc2O[C@H]1CN(C)CC1CC1	-	-	0	0	-
C[C@H]1CN([C@@H](C)CO)C(=O)c2cc(NC(=O)C3CCCCC3)ccc2O[C@@H]1CN(C)Cc1ccccc1	-	-	0	0	-
C[C@H](CO)N1C[C@H](C)[C@H](CN(C)Cc2ccc(C(=O)O)cc2)Oc2ccc(NC(=O)Nc3cccc4ccccc34)cc2CC1=O	-	-	51	0	-
SMILES	Rtt109 HAT inh	PDI turbidity	ERAP1 HTS inh	ERp5 block	PvdQ acylase
CC(C)C(NC(=O)c1ccc(F)cc1)C(=O)N1CCOCC1 (centres undefined)	0	0	0	27	0
C/C=C(\C)C(=O)NCCN1C2=NC[C@H](Cc3ccc(O)cc3)N2C[C@H]1Cc1ccc(O)cc1	0	45	0	0	0
Cc1ccc(S(=O)(=O)NCc2ccc3c(c2)OCO3)cc1C	0	0	0	0	35.9
COc1ccc(CN(C)C[C@H]2OCCCC[C@H](C)Oc3ccc(NC(=O)Nc4ccc(OC)cc4)cc3C(=O)N([C@H](C)CO)C[C@H]2C)cc1	-	-	0	0	-
C[C@H](CO)N1C[C@H](C)[C@@H](CN(C)C(=O)Nc2ccccc2)Oc2ncc(-c3cccnc3)cc2C1=O	-	-	0	0	-
CCNC(=O)[C@H]1[C@H](CO)[C@H]2Cn3c(ccc(-c4ccccc4F)c3=O)[C@H]2N1CC	-	-	0	0	-
Cc1ccccc1NC(=O)C1=CC=CN2CCS(=O)(=O)N=C12	0	0	0	0	0
CCN(CC(=O)Nc1ccc2c(c1)OCCO2)C(=O)CC1CCCC1	0	32.9	-	-	0
Cc1noc(C)c1S(=O)(=O)Nc1ccc2c(c1)C(=O)N([C@H](C)CO)C[C@H](C)[C@@H](CN(C)C(=O)Nc1ccc3c(c1)OCO3)OCCCC[C@H](C)O2	-	-	0	0	-
COCc1ccc(CN2CCC(n3nccc3NC(=O)C(OC)c3ccccc3)CC2)o1 (centres undefined)	58.6	0	0	0	0
COc1ccc(-c2c(C)nn3c(C)cc(C)nc23)cc1	57.7	0	0	0	0
C/C=C(\C)C(=O)NCCN1C2=NC[C@@H](Cc3ccccc3)N2C[C@H]1Cc1ccc(O)cc1	0	0	0	0	0
CCC(=O)NC[C@@H]1[C@@H](c2ccc(-c3ccc(F)cc3)cc2)[C@@H](CO)N1C(=O)CC	-	-	0	0	-
COc1ccc(OC)c(Nc2nc(C3CC3)nc3c2nnn3Cc2ccccc2)c1	0	0	-	-	0
Cn1c(C(=O)N2CCN(C(=O)c3ccco3)CC2)cc2c(=O)n3ccccc3nc21	0	0	-	-	0
CCN(CC)S(=O)(=O)c1cccc2cccnc12	0	0	-	-	0
CCOc1ccc(CCNC(=O)CN2C(=O)NC3(CCCCC3C)C2=O)cc1OCC (centres undefined)	0	0	0	0	0
O=C(C1CCOCC1)N1CCCC(N2CCN(c3cccc(C(F)(F)F)c3)CC2)C1 (centres undefined)	52	0	0	0	0
N#C/C(=C/c1ccco1)c1nc2ccccc2s1	0	0	-	-	41.5
CC1=NOC(=O)/C1=C\c1ccc(-c2ccc(Br)cc2C(=O)O)o1	0	0	37.6	0	0
COc1ccc(CNC(=O)C2CCCN(S(=O)(=O)c3c(C)n[nH]c3C)C2)cc1 (centres undefined)	67	0	-	-	0
CCCCC(CC)C1OCC(C[N+]2(C)CCOCC2)O1 (centres undefined)	0	0	83.1	0	0
CC(C)c1nnc(NC(=O)CCC(=O)NCc2cccs2)s1	53	0	-	-	0
O=C(C[C@@H]1CC[C@@H](NC(=O)Nc2ccc3c(c2)OCO3)[C@@H](CO)O1)NCc1ccc2c(c1)OCO2	-	-	0	0	-
CCNC(=O)Nc1ccc2c(c1)C(=O)N(C)[C@@H]1CC[C@H](CC(=O)Nc3ccccc3)O[C@@H]1CO2	-	-	0	0	-
CN(C)c1ccc(/C=C(\C#N)c2ccccn2)cc1	0	0	-	-	0

Screens (PubChem)
